For one compound, Inhibition results are on record in ChEMBL document CHEMBL4513139, “CO-ADD screening of University of Strathclyde (UK) compounds”.

Results with a measured potency or affinity are listed apart.

Usually Inhibition stands for the drop in the measured response relative to a control, in per cent.

The subject of experiment [1] is Klebsiella pneumoniae. To be noted: Concentration 32 ug.mL-1; ASSAY_TEST Inhibition of Bacterial Growth; detection method Absorption (OD600); MEDIA CAMHB; plate type 384well; NBS; CORNING #3640; time 18 hr.
Experiment [2] has as its system Candida albicans. To be noted: 32 ug/mL.
Experiment [3] has as its system Cryptococcus neoformans. As to conditions: Concentration 32 ug.mL-1; ASSAY_TEST Inhibition of Fungal Growth; detection method Resazurin; Absorption (OD600-OD570); plate type 384well; NBS; CORNING #3640. In general terms: Alamar Blue is a resazurin reagent that responds to reducing activity.

With `CCOP(=O)(OCC)C(Cc1cn(Cc2cnc(C)nc2N)nn1)C(=O)O.O=C(O)C(F)(F)F` (stereo not drawn), the Inhibition was -0.1% in experiment [1], 2.73% in experiment [2] and -36.59% in experiment [3].
